Assay results reported in paper PMC5540273 (PLoS ONE, 2017).

Columns and labels:
Settings in all cases: concentration: 1 μM, replicates: in singlicate; n = 1
HIPK2 = system: HIPK2
HIPK3 = system: HIPK3
HIPK4 = system: HIPK4
HPK1 = system: HPK1
HUNK = system: HUNK
ICK = system: ICK
IGF1R = system: IGF1R
IKK-alpha = system: T1, IKK-alpha
T1 construct: gene CHUK

IKK-beta = system: T2, IKK-beta
T2 construct: gene IKBKB

IKK-epsilon = system: T3, IKK-epsilon
T3 construct: gene IKBKE

INSRR = system: INSRR
INSR = system: INSR
IRAK1 = system: IRAK1
IRAK3 = system: IRAK3
IRAK4 = system: IRAK4
ITK = system: ITK
[1] = system: JAK1(JH1domain-catalytic)
[2] = system: JAK1(JH2domain-pseudokinase)
[3] = system: JAK2(JH1domain-catalytic)
[4] = system: JAK3(JH1domain-catalytic)
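Also: KINOMEscan kinase panel screen.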

Row | Compound | %Inh (HIPK2) | %Inh (HIPK3) | %Inh (HIPK4) | %Inh (HPK1) | %Inh (HUNK) | %Inh (ICK) | %Inh (IGF1R) | %Inh (IKK-alpha) | %Inh (IKK-beta) | %Inh (IKK-epsilon) | %Inh (INSRR) | %Inh (INSR) | %Inh (IRAK1) | %Inh (IRAK3) | %Inh (IRAK4) | %Inh (ITK) | %Inh [1] | %Inh [2] | %Inh [3] | %Inh [4]
1 | COc1cc2c(Nc3cccc(NC(=O)c4ccccc4)c3)ncnc2cc1OCCCN1CCOCC1 [GSK223810] | 0% | 0% | 7% | 55% | 0% | 0% | 0% | 0% | 0% | 19% | 7% | 10% | 0% | 41% | 0% | 9% | 0% | 0% | 4% | 0%
2 | CCn1c(-c2ccncc2)nc2cnccc21 [SB-735216] | 18% | 24% | 15% | 0% | 27% | 10% | 0% | 20% | 23% | 10% | 0% | 7% | 6% | 0% | 17% | 0% | 15% | 12% | 10% | 0%
3 | Cl.Cl.c1ccc(-c2cc3ccncc3cc2OC2CCNCC2)cc1 [GSK1122999] | 0% | 20% | 0% | 51% | 27% | 0% | 0% | 72% | 98.7% | 9% | 0% | 0% | 56% | 24% | 1% | 11% | 22% | 0% | 8% | 0%
4 | Nc1nc(-c2ccc3c(N)n[nH]c3c2)cc(N2CCCCC2)n1 [GSK2228768] | 0% | 0% | 0% | 32% | 0% | 0% | 0% | 0% | 0% | 29% | 0% | 1% | 0% | 0% | 9% | 18% | 0% | 0% | 0% | 0%
5 | CC(C)(C)c1ccc(-n2cnc3c(N)ncnc32)cc1 [SKF-97263] | 0% | 6% | 0% | 60% | 14% | 17% | 11% | 0% | 7% | 19% | 6% | 21% | 0% | 7% | 0% | 6% | 7% | 82% | 24% | 0%
6 | Cc1ccc(C)c(NC(=O)NCCNc2ccnc(Nc3ccc(F)cc3)n2)c1 [GSK1379878] | 0% | 0% | 0% | 28% | 0% | 0% | 0% | 0% | 0% | 9% | 0% | 0% | 0% | 0% | 0% | 0% | 0% | 0% | 1% | 0%
7 | CC(C)N1CCC(n2cnc(-c3ccc(F)cc3)c2-c2ccnc(N)n2)CC1 [SB-223132] | 0% | 0% | 11% | 0% | 0% | 0% | 0% | 0% | 0% | 0% | 0% | 0% | 0% | 23% | 0% | 0% | 0% | 56% | 0% | 24%
8 | CS(=O)(=O)CCNCc1ccc(-c2ccc3ncnc(Nc4ccc(OCc5ccccc5)c(Cl)c4)c3c2)o1.Cl [GW574783] | 13% | 18% | 18% | 22% | 14% | 0% | 13% | 0% | 0% | 7% | 24% | 7% | 0% | 12% | 0% | 0% | 9% | 0% | 14% | 0%
9 | COc1ccc(NC(=O)c2ccc(-c3cc(-c4nnc(C)o4)ccc3C)cc2)cc1 [GW595885] | 0% | 10% | 0% | 24% | 3% | 4% | 0% | 25% | 24% | 0% | 0% | 0% | 37% | 0% | 16% | 6% | 9% | 0% | 12% | 0%
10 | Fc1cccc(COc2ccc(Nc3ncnc4sc(-c5ccc[nH]5)cc34)cc2Cl)c1 [GW707818] | 0% | 1% | 0% | 39% | 10% | 0% | 0% | 0% | 0% | 0% | 0% | 13% | 20% | 0% | 0% | 0% | 18% | 4% | 100% | 0%
11 | Clc1cc(Nc2ncnc3cc[nH]c23)ccc1OCc1ccccn1 | 19% | 27% | 0% | 0% | 13% | 18% | 0% | 9% | 20% | 27% | 0% | 3% | 6% | 19% | 2% | 0% | 3% | 35% | 16% | 0%
12 | O=C(Nc1ccccc1)Nc1ccc(Oc2ccc3nccn3n2)cc1 | 0% | 0% | 4% | 0% | 9% | 0% | 0% | 0% | 0% | 0% | 1% | 0% | 0% | 0% | 0% | 20% | 28% | 2% | 8% | 0%
13 | COc1ccc(-c2oc3ncnc(N)c3c2-c2ccc(OC)cc2)cc1 [SB-589132] | 25% | 3% | 0% | 40% | 8% | 0% | 0% | 49% | 4% | 6% | 0% | 0% | 56% | 15% | 58% | 19% | 25% | 31% | 1% | 19%
14 | O=C(CCO)NCCn1ccc2ncnc(Nc3ccc(Oc4cccc(C(F)(F)F)c4)c(Cl)c3)c21 | 0% | 0% | 0% | 7% | 0% | 0% | 0% | 0% | 0% | 0% | 0% | 0% | 0% | 0% | 0% | 0% | 0% | 36% | 0% | 0%
15 | OCCOCCn1ccc2ncnc(Nc3ccc(Oc4cccc(Cl)c4)c(Cl)c3)c21 | 0% | 0% | 0% | 0% | 7% | 0% | 0% | 0% | 0% | 0% | 0% | 0% | 0% | 0% | 0% | 0% | 0% | 38% | 0% | 0%
16 | Nc1nccc2scc(-c3ccc4c(c3)CCN4C(=O)Cc3cc(F)ccc3F)c12 [GSK2587663] | 0% | 6% | 0% | 28% | 14% | 0% | 13% | 5% | 0% | 5% | 0% | 0% | 17% | 10% | 7% | 18% | 14% | 0% | 0% | 0%
